# Assay results as given in PMC4552634, “A New Set of Chemical Starting Points with Plasmodium falciparum Transmission-Blocking Potential for Antimalarial Drug Discovery” (PLoS ONE, 2015).
# Among all 13,000 compounds or so, about 3,200 (25%) showed an effect of 50% or more. Some of the results follow.
# System: P. falciparum stage V gametocytes
# Parameters: BacTiter-Glo ATP luminescence viability of purified stage V gametocytes in 384-well plates, per cent inhibition versus DMSO
# Settings: 48 h, 5 µM; inhibitor
row,Structure (SMILES),% Inhibition
1,COc1cc(-c2cc3cc(Cl)c(Cl)cc3[nH]2)ccc1C(=O)NC1CCN(Cc2ccccc2)CC1 [TCMDC-141288],-32.17%
2,CN1CCC(NC(=O)c2cc(Oc3ccc4c(c3)CCN4C(=O)Nc3cccc(C(F)(F)F)c3)ccn2)CC1 [TCMDC-141751],51.02%
3,CC(C)N1CCN(CCCNc2c3ccccc3nc3ccccc23)CC1 [TCMDC-137547],96.57%
4,CCCN(CC1CC1)c1ncc(-c2ccccc2CNCc2ccccc2O)cn1 [TCMDC-132574],-10.65%
5,COc1ccccc1/C=C/C(=O)NC1CCC(CCN2CCc3ccc(-c4cc(C)no4)cc3CC2)CC1 (stereo not drawn) [TCMDC-139975],80.37%
6,COc1ccc2nccc([C@@H](O)CN3CCC(NC(=O)C(c4cccs4)N4CCN(c5ccc(F)cc5)CC4)CC3)c2c1 (stereo partly drawn) [TCMDC-141100],25.13%
7,COc1ccc2nccc(N3CCC(CCNCc4ccc5c(n4)NC(=O)CS5)CC3)c2n1 [TCMDC-141944],32.25%
8,Cn1cnc(CCNC(=O)c2cccc(-c3csc(-c4nc5ccccc5[nH]4)c3)c2)c1 [TCMDC-132501],74.26%
9,c1cn(CCCNc2ncc(-c3ccsc3)c(-c3nccs3)n2)cn1 [TCMDC-125364],29.61%
10,O=C1CC(C(=O)O)CC(=O)N1 [TCMDC-125482],13.38%
11,CC(C)(C)c1ccc(-c2ccccc2CNC(=O)c2cccc(O)c2)cc1 [TCMDC-136181],21.07%
12,O=C(O)C(F)(F)F.OCC1CCN(Cc2ccc(-c3ccc(-c4nc5cc(F)ccc5[nH]4)cc3)cc2)CC1 [TCMDC-133125],29.73%
13,CCCCCCN(CCCCCC)CCCCNc1c2ccc(Cl)cc2nc2ccc(OC)cc12 [TCMDC-137520],100.6%
14,COc1cc(NC(=O)C(c2ccc(Cl)cc2)C(C)C)cc(OC)c1 (stereo not drawn) [TCMDC-124823],74.52%
15,Cc1nnc2c(N(C(=O)NCCc3ccccc3)C(=O)NCCc3ccccc3)cc3cc(Cl)ccc3n12 [TCMDC-135524],21.17%
16,Cc1cc(C)cc(-n2c(C)cc(/C=C3\SC(=Nc4ccc(Cl)cc4)NC3=O)c2C)c1 [TCMDC-124103],64.96%
17,O=C(Nc1ccc(Cl)c(C(F)(F)F)c1)c1ccc(Cl)c([N+](=O)[O-])c1 [TCMDC-125647],-24.24%
18,Cn1nccc1C(=O)NCCNCc1cccc(-c2ccc(-c3nc4ccccc4[nH]3)cc2)c1.O=C(O)C(F)(F)F [TCMDC-133019],-30.97%
